From PubChem BioAssay (Tox21)
Results filed as inconclusive are left out. Unmarked numbers belong to inactive results. Calls of active or inactive are those of the source. Unless noted, calls come from the whole dose curve; as a rule, active = well fitted cell-killing curve with a large enough effect in the repeat runs; inconclusive = weak or mixed curves, or effect the other way; inactive = flat fitted curve, though single readings scatter.
% is set by controls: 0 for no effect and ±100 for the full control effect.

Target: Estrogen receptor beta (Homo sapiens) (UniProt Q92731)
Sequence (Q92731 whole entry, looked up): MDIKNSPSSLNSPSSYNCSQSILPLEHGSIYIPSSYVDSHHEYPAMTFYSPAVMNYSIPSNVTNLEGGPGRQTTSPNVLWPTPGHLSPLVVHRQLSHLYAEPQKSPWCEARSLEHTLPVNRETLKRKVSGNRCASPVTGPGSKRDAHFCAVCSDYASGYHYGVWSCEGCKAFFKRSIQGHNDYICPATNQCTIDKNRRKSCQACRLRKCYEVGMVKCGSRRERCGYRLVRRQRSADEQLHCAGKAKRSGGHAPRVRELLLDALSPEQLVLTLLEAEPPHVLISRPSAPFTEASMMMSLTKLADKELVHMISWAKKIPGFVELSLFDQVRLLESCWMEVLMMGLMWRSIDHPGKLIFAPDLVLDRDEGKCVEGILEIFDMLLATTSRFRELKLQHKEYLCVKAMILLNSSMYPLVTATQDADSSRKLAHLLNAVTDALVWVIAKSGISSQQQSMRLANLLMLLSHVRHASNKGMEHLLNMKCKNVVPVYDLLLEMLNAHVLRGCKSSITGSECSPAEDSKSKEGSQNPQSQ
Assay: qHTS assay to identify small molecule agonists of the estrogen receptor beta (ER-beta) signaling pathway (AID 1259377; active = well fitted activation curve with a large enough effect in the signal ratio in the repeat runs, not every such curve was filed as active; the % refers to the signal ratio)
Settings: ER-beta-UAS-bla HEK293T, beta-lactamase FRET ratio, 16 h; series mostly up to 92.4 µM; activation: at the top concentration
In short: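 ER-beta-UAS-bla HEK293T cells in medium with 2% charcoal-stripped FBS were exposed to compounds for 16 h at 37C. Beta-lactamase reporter activity was read as fluorescence after 2 h with LiveBLAzer B/G FRET substrate at room temperature.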
With `O=C1CCC(=O)N1` the “activation” value was 0.27%. For `CCc1cccc(C)c1N(C(=O)CS(=O)(=O)O)C(C)COC` (stereo not drawn), the “activation” value was -2.8%. In the case of `Cc1cc(C)c(O)c(C(C)(C)C)c1`, the “activation” value is reported as 0.0521%. In the case of `CCN(CC)c1ccc(C=O)cc1`, the “activation” value is reported as -2.7%. For `CC(C)C(=O)C(C)C`, the “activation” value was -2.97%. For `Clc1ccc2c(Cl)ccnc2c1`, the “activation” value was 0.0696%. With `C/C=C/C(=O)OCC(C)C` the “activation” value was -0.604%. In the case of `CCCCCCCCc1ccc(Nc2ccc(CCCCCCCC)cc2)cc1`, the “activation” value is reported as -0.559% [at 42.5 µM]. For `C=C1CC[C@H]2O[C@]2(C)CC[C@@H]2[C@@H]1CC2(C)C`, the “activation” value was -1.61%. In the case of `NC(=O)C1CO1` (stereo not drawn), the “activation” value is reported as 2.19%. With `CC(C=O)c1ccccc1` (stereo not drawn) the “activation” value was 1.38%. In the case of `CSc1nnc(C(C)(C)C)c(=O)[nH]1`, the “activation” value is reported as 4.7%. With `C/C(=C\c1ccc(C(=O)O)cc1)c1ccc2c(c1)C(C)(C)CCC2(C)C` the “activation” value was -1.61% [at 42.5 µM]. With `O=C(NCc1ncc(C(F)(F)F)cc1Cl)c1c(Cl)cccc1Cl` the “activation” value was -2.71%.

Target: Estrogen receptor beta (Homo sapiens) (UniProt Q92731)
Assay: qHTS assay to identify small molecule antagonists of the estrogen receptor beta (ER-beta) signaling pathway (AID 1259378; active = well fitted inhibition curve with a large enough effect in the signal ratio in the repeat runs, not every such curve was filed as active; the % refers to the signal ratio; note: potency is the fitted concentration of half-maximal effect)
Settings: ER-beta-UAS-bla HEK293T, beta-lactamase FRET ratio, 16 h; series mostly up to 92.4 µM; activity, negative = inhibition: at the top concentration
In short: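 ER-beta-UAS-bla HEK293T cells in 2% charcoal-stripped FBS medium treated with compound plus 1nM final 17-beta-estradiol for 16 hr at 37C. Beta-lactamase reporter read by FRET substrate fluorescence after 2 hours at room temperature.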
With `CCOC=C(C(=O)OCC)C(=O)OCC` the “activity, negative = inhibition” value was -12.3%. With `O=C1CCC(=O)N1` the “activity, negative = inhibition” value was 12.7%. For `CCc1cccc(C)c1N(C(=O)CS(=O)(=O)O)C(C)COC` (stereo not drawn), the “activity, negative = inhibition” value was 8.32%. For `O=[N+]([O-])c1ccc(CO)cc1`, the “activity, negative = inhibition” value was 2.11%. For `CN[C@H]1CC[C@@H](c2ccc(Cl)c(Cl)c2)c2ccc(S(N)(=O)=O)cc21`, the Potency was 24.3 µM (active). For `Cc1ccc2sc3cccc(C)c3c2c1`, the “activity, negative = inhibition” value was 3.14%. In the case of `Cc1cc(C)c(O)c(C(C)(C)C)c1`, the “activity, negative = inhibition” value is reported as 3.85%. For `CCN(CC)c1ccc(C=O)cc1`, the “activity, negative = inhibition” value was -1.5%. With `O=C1CCCCCCCCCCCCCC1` the “activity, negative = inhibition” value was -7.53%. With `Cc1ccc(C=O)cc1` the “activity, negative = inhibition” value was 3.66% [at 42.5 µM]. With `SC1CCCCC1` the “activity, negative = inhibition” value was 14.8%. In the case of `CC(C)C(=O)C(C)C`, the “activity, negative = inhibition” value is reported as 13.9%. With `CCc1cccc(CC)c1` the “activity, negative = inhibition” value was 11.1%. With `Clc1ccc2c(Cl)ccnc2c1` the “activity, negative = inhibition” value was -1%. In the case of `CCC1(C)C(=O)N(Cl)C(=O)N1Cl` (stereo not drawn), the “activity, negative = inhibition” value is reported as -12.3%. With `CSc1ccc(O)cc1C` the Potency was 54.5 µM (active). In the case of `Nc1ccc(F)c([N+](=O)[O-])c1`, the “activity, negative = inhibition” value is reported as -21.7%. In the case of `O=c1[nH]cccc1O`, the “activity, negative = inhibition” value is reported as -30.3%. In the case of `C/C=C/C(=O)OCC(C)C`, the “activity, negative = inhibition” value is reported as -4.14%. With `CCOC(=O)OC(=O)OCC` the “activity, negative = inhibition” value was -3.77%. In the case of `CCCCCCCCc1ccc(Nc2ccc(CCCCCCCC)cc2)cc1`, the “activity, negative = inhibition” value is reported as -5.74% [at 42.5 µM]. With `Cc1cccc2c1ccc1ccccc12` the “activity, negative = inhibition” value was -2.72%. In the case of `C=C1CC[C@H]2O[C@]2(C)CC[C@@H]2[C@@H]1CC2(C)C`, the “activity, negative = inhibition” value is reported as -11%. With `NC(=O)C1CO1` (stereo not drawn) the “activity, negative = inhibition” value was 4.68%. In the case of `Cc1c[nH]c(=O)[nH]c1=O`, the “activity, negative = inhibition” value is reported as -12.6%. For `NCc1ccco1`, the “activity, negative = inhibition” value was -18.9%. With `CCc1c(C)cc(N)c(CC)c1N` the “activity, negative = inhibition” value was -0.353%. With `O=C1OCc2ccccc21` the “activity, negative = inhibition” value was 0.18%. In the case of `Nc1c(Br)cc([N+](=O)[O-])cc1Br`, the “activity, negative = inhibition” value is reported as 1.53%. For `CC(C=O)c1ccccc1` (stereo not drawn), the “activity, negative = inhibition” value was 15.5%. With `CCOC(=O)[C@H](O)[C@@H](O)C(=O)OCC` the “activity, negative = inhibition” value was 2.5%. For `CSc1nnc(C(C)(C)C)c(=O)[nH]1`, the “activity, negative = inhibition” value was -2.35%. In the case of `Cc1ccc2n[nH]nc2c1`, the “activity, negative = inhibition” value is reported as -4.38%. For `CCCC(C)C=O` (stereo not drawn), the “activity, negative = inhibition” value was 14.7%. In the case of `C=CC(C)(C)O`, the “activity, negative = inhibition” value is reported as 0.739%.

Test system: not listed separately
Assay: qHTS assay to identify small molecule agonists of the androgen receptor (AR) signaling pathway in the presence of an antagonist - cell viability counter screen (AID 1259379); note: nearly all actives have a fitted effect of over 25% in size; note: potency is the fitted concentration of half-maximal effect;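 for activity change, negative = cytotoxicity: MDA-kb2 human breast cancer cells carrying an MMTV luciferase reporter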
Settings: MDA-kb2 viability, CellTiter-Fluor, 16 h; series mostly up to 92.4 µM; activity change, negative = cytotoxicity: at the top concentration
In short: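 Nilutamide-containing (3.0uM final) MDA-kb2 cultures, 3,000 cells/well, were treated with compounds across 15 concentrations. After 16 hr at 37C with no CO2, cell viability was determined by CellTiter-Fluor fluorescence in the luciferase assay wells.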
In the case of `CCOC=C(C(=O)OCC)C(=O)OCC`, the “activity change, negative = cytotoxicity” value is reported as 0.495%. In the case of `O=C1CCC(=O)N1`, the “activity change, negative = cytotoxicity” value is reported as 0.933%. For `CCc1cccc(C)c1N(C(=O)CS(=O)(=O)O)C(C)COC` (stereo not drawn), the “activity change, negative = cytotoxicity” value was -1.88%. With `O=[N+]([O-])c1ccc(CO)cc1` the “activity change, negative = cytotoxicity” value was 0.706%. With `C=CC(=O)OCCOC1C2CCC1C1CC=CC12` (stereo not drawn) the activity change, negative = cytotoxicity was -6.73% [at 19 µM]. With `Cc1cc(C)c(O)c(C(C)(C)C)c1` the “activity change, negative = cytotoxicity” value was 0.0006%. With `CCN(CC)c1ccc(C=O)cc1` the “activity change, negative = cytotoxicity” value was 1.43%. In the case of `O=C1CCCCCCCCCCCCCC1`, the “activity change, negative = cytotoxicity” value is reported as 2.08%. For `Cc1ccc(C=O)cc1`, the “activity change, negative = cytotoxicity” value was 0% [at 42.5 µM]. In the case of `CC(C)C(=O)C(C)C`, the “activity change, negative = cytotoxicity” value is reported as 1.14%. With `CCc1cccc(CC)c1` the “activity change, negative = cytotoxicity” value was 1.36%. With `Clc1ccc2c(Cl)ccnc2c1` the “activity change, negative = cytotoxicity” value was -0.187%. In the case of `CCC1(C)C(=O)N(Cl)C(=O)N1Cl` (stereo not drawn), the “activity change, negative = cytotoxicity” value is reported as -0.397%. For `Nc1ccc(F)c([N+](=O)[O-])c1`, the “activity change, negative = cytotoxicity” value was -4%. In the case of `O=c1[nH]cccc1O`, the “activity change, negative = cytotoxicity” value is reported as 1.95%. For `C/C=C/C(=O)OCC(C)C`, the “activity change, negative = cytotoxicity” value was -1.27%. With `CCOC(=O)OC(=O)OCC` the “activity change, negative = cytotoxicity” value was 0.415%. In the case of `CCCCCCCCc1ccc(Nc2ccc(CCCCCCCC)cc2)cc1`, the “activity change, negative = cytotoxicity” value is reported as 2.77% [at 42.5 µM]. In the case of `C=C(C)C1CCC(C)CC1O` (stereo not drawn), the “activity change, negative = cytotoxicity” value is reported as 2.28%. In the case of `C=C1CC[C@H]2O[C@]2(C)CC[C@@H]2[C@@H]1CC2(C)C`, the “activity change, negative = cytotoxicity” value is reported as -2.62%. For `NC(=O)C1CO1` (stereo not drawn), the “activity change, negative = cytotoxicity” value was 2.77%. In the case of `Cc1c[nH]c(=O)[nH]c1=O`, the “activity change, negative = cytotoxicity” value is reported as 2.67%. For `NCc1ccco1`, the “activity change, negative = cytotoxicity” value was -1.94%. In the case of `O=C1OCc2ccccc21`, the “activity change, negative = cytotoxicity” value is reported as 0.456%. For `Nc1c(Br)cc([N+](=O)[O-])cc1Br`, the “activity change, negative = cytotoxicity” value was 1.97%. In the case of `CC(C=O)c1ccccc1` (stereo not drawn), the “activity change, negative = cytotoxicity” value is reported as 0.626%. In the case of `CCOC(=O)[C@H](O)[C@@H](O)C(=O)OCC`, the “activity change, negative = cytotoxicity” value is reported as 2.53%. In the case of `CSc1nnc(C(C)(C)C)c(=O)[nH]1`, the “activity change, negative = cytotoxicity” value is reported as -1.38%. In the case of `CCc1cccc(C)c1N(C(=O)C(=O)O)C(C)COC` (stereo not drawn), the “activity change, negative = cytotoxicity” value is reported as -2.33%. For `Cc1ccc2n[nH]nc2c1`, the “activity change, negative = cytotoxicity” value was 0.823%. For `CCCC(C)C=O` (stereo not drawn), the “activity change, negative = cytotoxicity” value was 2.58%. With `C/C(=C\c1ccc(C(=O)O)cc1)c1ccc2c(c1)C(C)(C)CCC2(C)C` the “activity change, negative = cytotoxicity” value was -5.75% [at 42.5 µM]. For `O=C(NCc1ncc(C(F)(F)F)cc1Cl)c1c(Cl)cccc1Cl`, the Potency was 17.2 µM (active). For `C=CC(C)(C)O`, the “activity change, negative = cytotoxicity” value was -1.6%.
